Results: PubChem BioAssay AID1159580 (chemical genetic matrix, 2015)
The campaign covered roughly 5,500 compounds. About 2,000 (36%) were called active. About 18% were inconclusive and are not listed. No stated cut-off is given here; in the data, active means normalized growth mostly below about 0.91 (no sharp cut-off); inconclusive means no clear call, values can overlap the other calls; inactive means mostly above about 0.92. The list shows a part of the results.

Experiment: chemical genetic growth profiling, strain panel (AID 1159580);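 further: tested at 20 µM; growth read once vehicle control cultures reached saturation at 30 °C; 1 = growth at the plate median or of vehicle wells; lower values mean less growth of the strain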
Conditions: growth OD

Measured: normalized growth

CC(C)Nc1nc(Cl)nc(NC(C)C)n1
inactive: S. cerevisiae deletion strains, locus YJR075W, strain HOC1, hits give low values 1.01 | S. cerevisiae deletion strains, locus YKL009W, strain mrt4, hits give low values 1.01 | S. cerevisiae deletion strains, locus YKL068W, hits give low values 1.01 | S. cerevisiae deletion strains, locus YKL085W, strain MDH1 (second series), hits give low values 1 | S. cerevisiae deletion strains, locus YKL085W, strain MDH1, hits give low values 1 | S. cerevisiae deletion strains, locus YKL160W, strain elf1, hits give low values 1 | S. cerevisiae deletion strains, locus YKL190W, strain CNB1, hits give low values 1.01 | S. cerevisiae deletion strains, locus YKR001C, strain vps1, hits give low values 1.01 | S. cerevisiae deletion strains, locus YKR026C, strain gcn3, hits give low values 0.994 | S. cerevisiae deletion strains, locus YKR091W, strain srl3, hits give low values 0.998 | S. cerevisiae deletion strains, locus YLL001W, strain dnm1, hits give low values 1.01 | S. cerevisiae deletion strains, locus YLL026W, hits give low values 0.991 | S. cerevisiae deletion strains, locus YLL041C, strain sdh2, hits give low values 1 | S. cerevisiae deletion strains, locus YLR027C, strain aat2, hits give low values 0.995 | S. cerevisiae deletion strains, locus YLR039C, strain RIC1, hits give low values 0.995 | S. cerevisiae deletion strains, locus YLR058C, strain SHM2, hits give low values 1.01 | S. cerevisiae deletion strains, locus YLR102C, strain apc9, hits give low values 1.02 | S. cerevisiae deletion strains, locus YLR113W, strain HOG1, hits give low values 1 | S. cerevisiae deletion strains, locus YLR221C, strain rsa3, hits give low values 0.994 | S. cerevisiae deletion strains, locus YLR258W, strain gsy2, hits give low values 1 | S. cerevisiae deletion strains, locus YLR262C, strain YPT6 (second series), hits give low values 0.935 | S. cerevisiae deletion strains, locus YLR262C, strain YPT6, hits give low values 0.984 | S. cerevisiae deletion strains, locus YLR268W, strain sec22, hits give low values 0.992 | S. cerevisiae deletion strains, locus YLR320W, strain mms22, hits give low values 0.995 | S. cerevisiae deletion strains, locus YLR330W, strain CHS5, hits give low values 1.01 | S. cerevisiae deletion strains, locus YLR342W, strain FKS1 (second series), hits give low values 1.01 | S. cerevisiae deletion strains, locus YLR342W, strain FKS1, hits give low values 1.01 | S. cerevisiae deletion strains, locus YLR357W, strain rsc2, hits give low values 0.95 | S. cerevisiae deletion strains, locus YLR370C, strain arc18, hits give low values 1 | S. cerevisiae deletion strains, locus YLR371W, strain rom2, hits give low values 1.01 | S. cerevisiae deletion strains, locus YLR384C, strain iki3, hits give low values 1 | S. cerevisiae deletion strains, locus YLR418C, strain cdc73, hits give low values 0.979 | S. cerevisiae deletion strains, locus YML016C, strain PPZ1, hits give low values 1.01 | S. cerevisiae deletion strains, locus YML032C, strain rad52, hits give low values 1.01 | S. cerevisiae deletion strains, locus YML120C, strain ndi1, hits give low values 0.998 | S. cerevisiae deletion strains, locus YML124C, strain tub3, hits give low values 1.01 | S. cerevisiae deletion strains, locus YMR058W, strain fet3, hits give low values 1.01 | S. cerevisiae deletion strains, locus YMR078C, strain ctf18, hits give low values 1.02 | S. cerevisiae deletion strains, locus YMR125W, strain sto1, hits give low values 0.997 | S. cerevisiae deletion strains, locus YMR129W, hits give low values 0.994 | S. cerevisiae deletion strains, locus YMR205C, strain PFK2, hits give low values 0.985 | S. cerevisiae deletion strains, locus YMR223W, strain ubp8, hits give low values 1.01 | S. cerevisiae deletion strains, locus YMR231W, strain pep5, hits give low values 0.999 | S. cerevisiae deletion strains, locus YMR263W, strain SAP30, hits give low values 1.02 | S. cerevisiae deletion strains, locus YMR307W, strain GAS1, hits give low values 1.02 | S. cerevisiae deletion strains, locus YNL067W, strain RPL9B, hits give low values 0.999 | S. cerevisiae deletion strains, locus YNL071W, strain lat1, hits give low values 1 | S. cerevisiae deletion strains, locus YNL128W, strain TEP1, hits give low values 1 | S. cerevisiae deletion strains, locus YNL153C, strain GIM3, hits give low values 0.989 | S. cerevisiae deletion strains, locus YNL183C, strain NPR1, hits give low values 0.935 | S. cerevisiae deletion strains, locus YNL209W, strain ssb2, hits give low values 0.999 | S. cerevisiae deletion strains, locus YNL233W, strain BNI4, hits give low values 1.02 | S. cerevisiae deletion strains, locus YNL248C, strain rpa49, hits give low values 0.982 | S. cerevisiae deletion strains, locus YNL250W, strain rad50, hits give low values 1.01 | S. cerevisiae deletion strains, locus YNL271C, strain bni1, hits give low values 1.01 | S. cerevisiae deletion strains, locus YNL298W, strain CLA4, hits give low values 1.02 | S. cerevisiae deletion strains, locus YNL307C, strain MCK1, hits give low values 1.02 | S. cerevisiae deletion strains, locus YNL322C, strain KRE1 (second series), hits give low values 0.992 | S. cerevisiae deletion strains, locus YNL322C, strain KRE1, hits give low values 1.01 | S. cerevisiae deletion strains, locus YNR049C, strain mso1, hits give low values 1 | S. cerevisiae deletion strains, locus YNR052C, strain pop2, hits give low values 1.01 | S. cerevisiae deletion strains, locus YOL006C, strain TOP1, hits give low values 1.03 | S. cerevisiae deletion strains, locus YOL012C, strain htz1 0.789 | S. cerevisiae deletion strains, locus YOL147C, strain pex11, hits give low values 1.01 | S. cerevisiae deletion strains, locus YOR001W, strain rrp6, hits give low values 0.999 | S. cerevisiae deletion strains, locus YOR061W, strain CKA2, hits give low values 0.998 | S. cerevisiae deletion strains, locus YOR069W, strain VPS5, hits give low values 1.01 | S. cerevisiae deletion strains, locus YOR070C, strain gyp1, hits give low values 1.01 | S. cerevisiae deletion strains, locus YOR080W, strain dia2, hits give low values 0.994 | S. cerevisiae deletion strains, locus YOR083W, strain WHI5, hits give low values 1 | S. cerevisiae deletion strains, locus YOR106W, strain vam3, hits give low values 1.01 | S. cerevisiae deletion strains, locus YOR136W, strain idh2, hits give low values 1.01 | S. cerevisiae deletion strains, locus YOR144C, strain elg1, hits give low values 1 | S. cerevisiae deletion strains, locus YOR184W, strain ser1, hits give low values 1.02 | S. cerevisiae deletion strains, locus YOR231W, strain MKK1, hits give low values 0.978 | S. cerevisiae deletion strains, locus YOR265W, strain rbl2, hits give low values 1 | S. cerevisiae deletion strains, locus YOR270C, strain vph1, hits give low values 1.01 | S. cerevisiae deletion strains, locus YOR290C, strain snf2, hits give low values 1.02 | S. cerevisiae deletion strains, locus YOR316C, strain cot1, hits give low values 1.01 | S. cerevisiae deletion strains, locus YPL051W, strain arl3, hits give low values 0.997 | S. cerevisiae deletion strains, locus YPL055C, strain LGE1, hits give low values 0.983 | S. cerevisiae deletion strains, locus YPL078C, strain atp4, hits give low values 0.999 | S. cerevisiae deletion strains, locus YPL106C, strain sse1, hits give low values 1 | S. cerevisiae deletion strains, locus YPL240C, strain hsp82, hits give low values 1.01 | S. cerevisiae deletion strains, locus YPL241C, strain CIN2, hits give low values 1 | S. cerevisiae deletion strains, locus YPL256C, strain CLN2, hits give low values 0.966 | S. cerevisiae deletion strains, locus YPR119W, strain clb2, hits give low values 1.01 | S. cerevisiae deletion strains, locus YPR141C, strain kar3, hits give low values 1.02 | S. cerevisiae deletion strains, locus YPR163C, strain tif3, hits give low values 1 | S. cerevisiae deletion strains, locus YPR167C, strain met16, hits give low values 1.01 | S. cerevisiae deletion strains, strain wtn01, hits give low values 1.01 | S. cerevisiae strains, strain wild type, hits give low values 1
